This is an account of results in PubChem BioAssay.

Values without a mark were called inactive. The list shows a part of the results. The source made the active and inactive calls.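 Rule for the calls, unless noted: active = mean inhibition across replicates above the hit cutoff set by the earlier primary screen (cut at about 15% in these data); inactive = the rest.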

For test [1], the target named is Platelet-activating factor acetylhydrolase (Homo sapiens) (UniProt Q13093). Nature of the test: inhibition of plasma PAF acetylhydrolase – biochemical, fluorescence polarization, human, confirmation (AID 463230;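 active = mean inhibition of the triplicate above the hit cutoff set for the earlier primary screen, cut at about 25% in these data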;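 note: 0% = enzyme with DMSO and 100% = wells lacking pPAFAH enzyme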). The conditions noted are these: recombinant pPAFAH, FP-Rh probe fluorescence polarization; at 3.39 µM; stronger effect = higher value.
Platelet-activating factor acetylhydrolase (Homo sapiens), sequence (Q13093 whole entry, looked up): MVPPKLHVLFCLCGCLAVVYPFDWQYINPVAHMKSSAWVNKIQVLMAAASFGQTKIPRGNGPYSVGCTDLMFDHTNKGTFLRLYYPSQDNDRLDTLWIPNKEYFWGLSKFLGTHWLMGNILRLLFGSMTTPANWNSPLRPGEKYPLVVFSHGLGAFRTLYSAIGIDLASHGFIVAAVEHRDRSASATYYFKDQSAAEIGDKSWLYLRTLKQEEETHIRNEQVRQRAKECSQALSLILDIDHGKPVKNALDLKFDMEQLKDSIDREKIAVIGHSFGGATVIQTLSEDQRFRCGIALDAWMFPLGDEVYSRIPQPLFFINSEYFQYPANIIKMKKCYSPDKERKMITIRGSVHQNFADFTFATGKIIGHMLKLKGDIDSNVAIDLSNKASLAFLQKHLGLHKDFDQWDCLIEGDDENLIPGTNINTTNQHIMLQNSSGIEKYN
The target in test [2] is (Lyso)-N-acylphosphatidylethanolamine lipase (Mus musculus) (UniProt Q8VD66). Nature of the test: mouse ABHD4 hydrolase blockers, triplicate – biochemical, fluorescence polarization, confirmation (AID 720658;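 active = mean inhibition across replicates above the hit cutoff set in the primary screen, cut at about 30% in these data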;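 note: 0% = wild-type ABHD4 with DMSO and 100% = catalytically dead S159A mutant with DMSO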). Conditions: purified mABHD4, FP-Rh probe fluorescence polarization; at 8.92 µM; stronger effect = higher value. A general note: In fluorescence polarisation assays a small probe gives low polarisation when free and higher when bound to something large.
(Lyso)-N-acylphosphatidylethanolamine lipase (Mus musculus), sequence (Q8VD66 whole entry, looked up): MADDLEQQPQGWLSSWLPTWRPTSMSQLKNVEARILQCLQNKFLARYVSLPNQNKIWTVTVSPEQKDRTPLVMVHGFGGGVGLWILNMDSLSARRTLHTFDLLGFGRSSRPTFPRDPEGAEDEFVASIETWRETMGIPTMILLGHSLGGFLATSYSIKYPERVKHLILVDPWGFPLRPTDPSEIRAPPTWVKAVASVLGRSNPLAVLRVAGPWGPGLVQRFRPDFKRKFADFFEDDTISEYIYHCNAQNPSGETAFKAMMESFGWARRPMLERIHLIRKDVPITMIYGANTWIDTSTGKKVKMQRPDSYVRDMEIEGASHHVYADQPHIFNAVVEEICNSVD

Test [3] concerns the target Protein-arginine deiminase type-4 (Homo sapiens) (UniProt Q9UM07). Briefly: protein arginine deiminase 4 blockade, retest – biochemical, fluorescence polarization, confirmation (AID 488796).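 Note: inhibitors block active-site labeling by the probe so polarization falls; 0% = PAD4 with probe and DMSO and 100% = probe without PAD4 enzyme.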 Conditions: recombinant PAD4, RCA probe fluorescence polarization; at 6.36 µM; stronger effect = higher value.
Test [4] is described as follows: StAR promoter reporter inhibitors, counter-screen for LRH-1 inverse agonist project, cell-based, luminescence, high throughput (AID 651611; in the data active = inhibition above about 28%). Conditions: StAR promoter luciferase reporter counterscreen, at 3.6 µM, stronger effect = higher value. In general terms: Counterscreens check selectivity or assay interference.
In test [5] the target is Nuclear receptor subfamily 5 group A member 2 (Homo sapiens) (UniProt O00482). Briefly: NR5A2 activity suppression in reporter cells – cell-based, luminescence, confirmation (AID 651613; in the data active = inhibition above about 42%;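 note: HEK293T cells co-transfected with LRH-1 and StAR promoter luciferase reporter; 0% = vehicle wells and 100% = parental cells lacking receptor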). Conditions: cell-based LRH-1 luciferase reporter, inverse agonism; at 3.6 µM; stronger effect = higher value. For orientation: Reporter assays use an easily measured gene product as a stand-in for the process of interest.
Nuclear receptor subfamily 5 group A member 2 (Homo sapiens), sequence (O00482 whole entry, looked up): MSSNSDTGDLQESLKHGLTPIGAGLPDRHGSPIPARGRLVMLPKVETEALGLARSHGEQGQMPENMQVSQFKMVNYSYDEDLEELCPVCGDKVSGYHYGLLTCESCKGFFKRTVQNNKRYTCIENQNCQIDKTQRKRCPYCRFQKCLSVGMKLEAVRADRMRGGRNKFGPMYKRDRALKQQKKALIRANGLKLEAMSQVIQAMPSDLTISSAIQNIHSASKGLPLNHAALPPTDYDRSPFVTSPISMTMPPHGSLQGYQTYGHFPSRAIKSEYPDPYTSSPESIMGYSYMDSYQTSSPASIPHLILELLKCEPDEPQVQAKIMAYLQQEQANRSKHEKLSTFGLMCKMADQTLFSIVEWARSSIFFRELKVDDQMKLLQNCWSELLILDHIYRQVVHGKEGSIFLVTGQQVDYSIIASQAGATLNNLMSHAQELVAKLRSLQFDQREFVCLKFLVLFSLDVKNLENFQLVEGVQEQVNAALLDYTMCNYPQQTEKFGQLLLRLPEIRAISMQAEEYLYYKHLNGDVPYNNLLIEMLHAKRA

The target in test [6] is Steroidogenic factor 1 (Homo sapiens) (UniProt Q13285). Briefly: inverse agonism at SF1 nuclear receptor – cell-based, luminescence, high throughput, counter-screen for LRH-1 inverse agonist project (AID 651614; in the data active = inhibition above about 44%;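 note: cells cotransfected with StAR promoter reporter and SF1 expression vector; 0% = vehicle on cells with receptor and 100% = vehicle on cells lacking receptor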). The conditions noted are these: cell-based SF1 luciferase reporter, at 3.6 µM, stronger effect = higher value.
Steroidogenic factor 1 (Homo sapiens), sequence (Q13285 whole entry, looked up, the tested form may be a part): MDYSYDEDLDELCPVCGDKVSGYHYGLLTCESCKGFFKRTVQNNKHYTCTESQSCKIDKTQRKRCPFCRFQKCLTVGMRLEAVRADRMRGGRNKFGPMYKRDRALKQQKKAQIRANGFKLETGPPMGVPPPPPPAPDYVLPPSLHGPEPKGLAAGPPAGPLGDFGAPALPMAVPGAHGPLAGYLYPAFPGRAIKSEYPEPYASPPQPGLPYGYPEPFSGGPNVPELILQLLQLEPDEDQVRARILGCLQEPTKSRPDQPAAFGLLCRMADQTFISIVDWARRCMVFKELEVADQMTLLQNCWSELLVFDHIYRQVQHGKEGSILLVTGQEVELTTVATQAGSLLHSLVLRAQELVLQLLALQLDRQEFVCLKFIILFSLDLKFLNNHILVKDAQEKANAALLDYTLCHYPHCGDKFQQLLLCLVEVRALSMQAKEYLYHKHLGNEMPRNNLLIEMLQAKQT
A short description of test [7]: compounds suppressing VP16-driven luciferase signal – cell-based, luminescence, high throughput, counter-screen for LRH-1 inverse agonist project (AID 651615; in the data active = inhibition above about 33%). Conditions: Gal4-VP16 luciferase reporter cells, at 3.6 µM, stronger effect = higher value.
Test [8] addresses Serine protease HTRA1 (Homo sapiens) (UniProt Q92743). Briefly: confirming inhibition of human HTRA1 – biochemical, fluorescence polarization, confirmation (AID 540248;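 active = mean inhibition over three repeats above a set limit taken from the earlier primary screen, cut at about 37% in these data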;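 note: 0% = HTRA1 with DMSO and 100% = wells lacking HTRA1; inhibitors block probe binding so polarization drops and inhibition rises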). Conditions: recombinant HTRA1, FP-rhodamine activity-based probe, at 5.96 µM, stronger effect = higher value.
Test [9] concerns transactivating tegument protein VP16 (Human herpesvirus 1). Briefly: compounds suppressing VP16-driven luciferase signal – cell-based, luminescence, single concentration, counter-screen for SRC2 inhibitor project (AID 652007; in the data active = inhibition above about 36%). Conditions: cell-based VP16 transactivation luciferase reporter, at 8.9 µM, stronger effect = higher value.
Test [10] addresses Nuclear receptor coactivator 2 (Homo sapiens) (UniProt Q15596). Briefly: inhibition of GAL4-SRC2 driven luciferase expression – cell-based, luminescence, HEK293, triplicate, confirmation (AID 652008;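 active = mean inhibition above 46.5%, the solvent-only control mean plus 3 SD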;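 note: 0% = DMSO-treated cells and 100% = Gossypol at 36 µM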). Conditions: HEK293 GAL4-SRC2 luciferase reporter, at 8.9 µM, stronger effect = higher value.
Test [11] concerns the target Receptor-interacting serine/threonine-protein kinase 2 (Homo sapiens) (UniProt O43353). Briefly: inhibitors of RIPK2 association with NOD2 – fluorescence, CHO cells, BLA complementation, triplicate, confirmation (AID 624370;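 active = mean inhibition across replicates above a set limit taken from the earlier primary screen, cut at about 21% in these data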;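 note: 0% = DMSO-only wells and the high end = clavulanate BLA-blocked wells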). Conditions: CCF4 FRET, at 4.98 µM, stronger effect = higher value.
A short description of test [12]: BLA reporter readout interference – cell-based, CHO-K1 CMV-bla, CCF4 FRET, fluorescence, artefact control for NOD2-RIPK2 interaction inhibitor project, confirmation (AID 624371;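 active = mean inhibition above the low-control mean inhibition plus three low-control SD, cut at about 11% in these data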;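 note: 0% = DMSO only wells and 100% = clavulanate high control wells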). Conditions: CCF4 FRET ratio, counterscreen, at 4.98 µM, stronger effect = higher value.
Test [13] in a line: BSA probe fluorescence interference – biochemical, TAMRA-labeled BSA, counter-screen for TCR-CD3 interaction inhibitor project (AID 652035; in the data active = inhibition above about 23%;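 note: 0% = buffer low control and 100% = reference high control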). Conditions: TAMRA-labeled BSA probe fluorescence counterscreen; at 9.4 µM; stronger effect = higher value.
Test [14] relates to T-cell receptor (TCR)-CD3 interaction, human. Nature of the test: blockers of TCR binding to CD3 – biochemical, fluorescence, TAMRA-labeled TCR probe, confirmation (AID 652036; in the data active = inhibition above about 19%). The conditions noted are these: TAMRA-labeled TCR probe fluorescence binding assay; at 9.4 µM; stronger effect = higher value.
A short description of test [15]: reduced OD of T4-infected AddAB+ E. coli – absorbance, E. coli V3065, T4 phage, triplicate, AddAB inhibitor project, confirmation (AID 488942;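 active = mean inhibition above a set limit taken from the earlier primary screen, cut at about 13% in these data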;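 note: higher means less bacterial growth since AddAB block lets phage replicate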). The conditions noted are these: E. coli V3065 expressing H. pylori AddAB, at 11.9 µM, stronger effect = higher value, T4 phage with gene 2 nonsense mutations.
Test [16] can be described thus: reduced OD of phage-infected RecBCD+ V66 E. coli – absorbance, mutant T4 phage, counter-screen for AddAB inhibitor project (AID 488955;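 active = mean inhibition above the mean of solvent-only control wells plus 3 SD, cut at about 4% in these data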;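 note: optical density read after an 18 h incubation at 37 °C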). Conditions: OD growth, at 11.9 µM, stronger effect = higher value.
The nature of test [17]: bacterial growth inhibitors – absorbance, counter-screen for AddAB inhibitor project, confirmation (AID 488956; in the data active = inhibition above about 25%). The conditions noted are these: bacterial viability, absorbance (AddAB counterscreen); at 11.9 µM; stronger effect = higher value.

Protein-arginine deiminase type-4 (Homo sapiens), sequence (Q9UM07 whole entry, looked up): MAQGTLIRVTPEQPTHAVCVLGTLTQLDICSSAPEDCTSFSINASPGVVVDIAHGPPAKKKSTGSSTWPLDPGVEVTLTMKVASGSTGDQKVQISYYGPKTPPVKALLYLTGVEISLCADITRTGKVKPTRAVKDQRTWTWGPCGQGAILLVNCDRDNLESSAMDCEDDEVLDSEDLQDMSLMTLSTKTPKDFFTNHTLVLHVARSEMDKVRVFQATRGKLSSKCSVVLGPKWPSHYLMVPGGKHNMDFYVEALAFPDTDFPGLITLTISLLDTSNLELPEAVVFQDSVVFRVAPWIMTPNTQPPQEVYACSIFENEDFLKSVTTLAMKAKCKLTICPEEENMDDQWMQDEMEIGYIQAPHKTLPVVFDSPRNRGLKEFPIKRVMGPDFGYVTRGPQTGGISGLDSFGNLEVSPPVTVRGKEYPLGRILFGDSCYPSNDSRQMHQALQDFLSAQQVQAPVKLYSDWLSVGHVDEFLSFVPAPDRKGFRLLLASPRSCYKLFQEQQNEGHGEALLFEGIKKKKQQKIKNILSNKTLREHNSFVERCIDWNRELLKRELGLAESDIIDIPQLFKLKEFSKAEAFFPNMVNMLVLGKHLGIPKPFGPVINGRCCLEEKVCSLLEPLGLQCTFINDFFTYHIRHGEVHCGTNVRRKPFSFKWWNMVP
Nuclear receptor coactivator 2 (Homo sapiens), sequence (Q15596 whole entry, looked up, the tested form may be a part): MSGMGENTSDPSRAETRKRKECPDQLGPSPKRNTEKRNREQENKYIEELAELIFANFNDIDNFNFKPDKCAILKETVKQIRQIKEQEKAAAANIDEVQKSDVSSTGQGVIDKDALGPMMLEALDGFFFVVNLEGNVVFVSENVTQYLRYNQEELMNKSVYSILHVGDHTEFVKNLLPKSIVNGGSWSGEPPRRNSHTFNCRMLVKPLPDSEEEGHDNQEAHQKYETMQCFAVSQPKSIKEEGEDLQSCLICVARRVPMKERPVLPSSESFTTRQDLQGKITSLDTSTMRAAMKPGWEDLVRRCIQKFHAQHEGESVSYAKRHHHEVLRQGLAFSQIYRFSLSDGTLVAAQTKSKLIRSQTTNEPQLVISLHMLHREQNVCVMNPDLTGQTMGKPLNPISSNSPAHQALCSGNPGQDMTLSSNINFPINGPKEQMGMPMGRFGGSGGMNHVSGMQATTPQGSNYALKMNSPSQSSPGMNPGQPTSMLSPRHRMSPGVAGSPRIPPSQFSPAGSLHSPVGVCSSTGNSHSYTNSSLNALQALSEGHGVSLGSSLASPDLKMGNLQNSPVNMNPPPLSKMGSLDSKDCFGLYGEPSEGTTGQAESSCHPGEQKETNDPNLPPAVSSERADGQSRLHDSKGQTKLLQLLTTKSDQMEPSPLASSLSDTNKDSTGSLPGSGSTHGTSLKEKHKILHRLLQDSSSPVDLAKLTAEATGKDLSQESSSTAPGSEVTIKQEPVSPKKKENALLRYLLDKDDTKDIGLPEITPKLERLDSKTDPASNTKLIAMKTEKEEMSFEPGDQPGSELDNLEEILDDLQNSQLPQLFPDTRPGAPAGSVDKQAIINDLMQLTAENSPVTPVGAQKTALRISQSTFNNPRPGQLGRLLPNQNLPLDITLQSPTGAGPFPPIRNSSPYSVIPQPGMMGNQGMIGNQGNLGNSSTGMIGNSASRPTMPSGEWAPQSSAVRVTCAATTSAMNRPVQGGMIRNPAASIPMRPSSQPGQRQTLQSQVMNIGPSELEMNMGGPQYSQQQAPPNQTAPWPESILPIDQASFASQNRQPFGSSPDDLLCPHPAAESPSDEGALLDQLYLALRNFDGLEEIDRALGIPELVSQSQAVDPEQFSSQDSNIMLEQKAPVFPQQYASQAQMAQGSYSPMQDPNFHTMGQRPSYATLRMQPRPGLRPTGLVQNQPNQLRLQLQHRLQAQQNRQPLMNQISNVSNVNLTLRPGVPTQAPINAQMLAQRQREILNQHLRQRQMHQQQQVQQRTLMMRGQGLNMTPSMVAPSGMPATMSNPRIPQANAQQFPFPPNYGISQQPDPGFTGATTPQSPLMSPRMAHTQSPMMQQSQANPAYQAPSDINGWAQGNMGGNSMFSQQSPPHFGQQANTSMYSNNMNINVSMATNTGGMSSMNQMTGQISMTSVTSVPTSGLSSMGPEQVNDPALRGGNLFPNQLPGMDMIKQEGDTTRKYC
Receptor-interacting serine/threonine-protein kinase 2 (Homo sapiens), sequence (O43353 whole entry, looked up): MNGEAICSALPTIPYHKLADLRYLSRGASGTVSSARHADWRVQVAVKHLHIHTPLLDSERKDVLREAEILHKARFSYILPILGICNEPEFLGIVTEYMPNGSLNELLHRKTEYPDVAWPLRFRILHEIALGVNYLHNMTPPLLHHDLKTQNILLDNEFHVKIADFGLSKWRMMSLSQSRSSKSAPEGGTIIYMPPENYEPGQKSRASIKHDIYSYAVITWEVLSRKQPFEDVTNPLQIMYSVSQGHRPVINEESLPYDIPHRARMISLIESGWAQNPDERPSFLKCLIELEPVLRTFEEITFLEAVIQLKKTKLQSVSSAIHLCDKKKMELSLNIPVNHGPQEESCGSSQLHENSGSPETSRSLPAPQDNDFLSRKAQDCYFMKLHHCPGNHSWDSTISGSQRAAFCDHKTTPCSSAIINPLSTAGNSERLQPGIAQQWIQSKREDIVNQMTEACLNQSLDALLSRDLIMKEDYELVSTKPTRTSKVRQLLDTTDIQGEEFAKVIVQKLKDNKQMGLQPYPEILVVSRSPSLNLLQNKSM

As usually defined, the inhibition is the drop in the measured response relative to a control, in per cent. Regarding `CC(C)c1ccc(NC(=S)NNc2ccc(Cl)c(C(=O)O)c2)cc1`, the values for the inhibition in [1] and in [2] were 11.9% and 19.4%, respectively.

With `COc1cc(C(=O)NCc2ccc3c(c2)cc(C)n3C)cc(OC)c1OC`, in test [3], the inhibition is 1.97%. The same measure, in the same setting: the figure for `Cc1cc2c(cc1C)N(C(=O)CN1C(=O)c3ccccc3C1=O)C(C)(C)c1ssc(=S)c1-2` is 33.7% (active); for `CC(C)C(NC(=O)c1ccc(Cl)cc1)C(=O)O` (configuration not stated) it is -6.12%. Turning to `O=C(NCC1CCCO1)c1cc2c([nH]c3ccccc32)c(-c2ccc(F)cc2)n1` (configuration not stated), the inhibition in test [3] was 64.8% (active); in test [4], 50.5% (active); in test [5], 41.6% (active); in test [6], 50.1% (active); in test [7], 27.2%. Consider `Cn1c(Nc2cccc(Cl)c2)nc2ccccc21`, for which the inhibition in test [3] is 4.71%. On the same count and under the same terms, to `Cc1ccn2cc(-c3nonc3C)cc2c1` belongs 6.98%; to `C=CCN(C(=O)Nc1ccc2oc(C)nc2c1)c1ccccc1`, -3.81%. Same read-out and setting: the figure for `CC(C)(C)NC(=O)NC(=O)COC(=O)CCC1CCCCC1` is 2.14%. As for `CCC(C)Cn1c(O)cc2nn(-c3nc4ccccc4s3)c(=O)c-2c1C` (configuration not stated), the inhibition in test [1] was 20.9%; in [8], 59.6% (active); in [9] it was 86.8% (active); in test [10], 94.8% (active); in test [2], 54.4% (active). As for `CC(C)n1cnc2c(NCc3ccccc3)cc(OCC3CCN(C)CC3)cc21`, the inhibition in test [3] was -10.7%. As to `CC(=O)N(c1ccc2oc(=O)sc2c1)S(=O)(=O)c1ccc(C)cc1`, the inhibition in test [3] is 10.9%. For the molecule `O=C(/C=C/c1cccs1)c1cc(Cl)ccc1OC(=O)N1CCOCC1`, the inhibition in [1] is 47.8% (active); in [9], 20.3%; in test [10] it was -4.35%. On to `COC(=O)c1ccc(NC(=O)CSc2nncc3ccc(OC)c(OC)c23)cc1`, for which the inhibition in [3] is 0.13%. Regarding `Cc1nn(C)cc1N1C(=O)c2cccc3c(N)ccc(c23)C1=O`, the inhibition in test [3] is 36.2% (active); in [11], 24% (active); in test [12], 26.6% (active); in test [13], 52.9% (active); in test [14], 33.9% (active); in test [2] it was 40.4% (active). On to `Cc1nc2ccc(NC(=O)C(F)(F)F)cc2o1`, for which the inhibition in [3] is 4.72%. As for `O=C(CN1CCCCCC1)Nc1ccc(Br)cc1Br`, the inhibition in test [3] is 3.01%. Same read-out and setting: the figure for `c1ccc2c(C[n+]3csc4ccccc43)cccc2c1` is 61.3% (active); for `CC(=O)Oc1cccc(N2C(=O)CC(Nc3ccc(N4CCOCC4)cc3)C2=O)c1` (configuration not stated) it is -1.36%; for `COc1ccccc1CNC(=O)C1CCN(c2nc3ccccc3o2)CC1` it is 5.44%. In the case of `CCCCNC(=O)C1(c2ccc(OC)cc2)CCOCC1`, the inhibition in test [3] was 8.6%. Same read-out and setting: the figure for `COc1cc(SC#N)ccc1N=Cc1c(C)[nH]n(-c2ccc(C)cc2)c1=O` is 29.7% (active); for `COc1ccc(C2NC(=S)NC3=C2CCc2ccccc23)cc1OC` (configuration not stated) it is 22.5% (active). On to `C/[N+]([O-])=C\c1ccc([N+](=O)[O-])o1`, for which the figures for the inhibition in test [15], in [16] and in [17] were 101% (active), 42.8% (active) and 99.3% (active), respectively.
